Test results reported in PubChem BioAssay (Tox21).
Inconclusive results are not listed. Calls of active or inactive are those of the source. Unless noted, calls come from the whole dose curve; as a rule, active = well fitted curve in the direction sought with a large enough effect in the repeat runs; inconclusive = weak or mixed curves; inactive = no such curve, though single readings can be large; an effect the other way counts as inactive or inconclusive.

Tests used:
[1] = qHTS assay for small molecule agonists of the p53 signaling pathway (AID 651631; calls by dose curve; note: nearly all actives have a fitted effect of over 15% in size)
Outline: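 HCT-116 cells carrying a beta-lactamase reporter under p53 response elements were dosed with compound for 16 h at 37 °C. LiveBLAzer B/G FRET substrate was then added for 2 h at room temperature, and fluorescence intensity was read to detect pathway agonism.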

[2] = qHTS assay for small molecules that induce genotoxicity in human embryonic kidney cells expressing luciferase-tagged ATAD5 (AID 651632); note: nearly all actives have a fitted effect of over 15% in size
Outline: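 A rise in luciferase signal from ATAD5-tagged HEK293T cells marks genetic stress. Cells were exposed to compounds for 16 hr at 37C, 5% CO2, then luciferase was quantified after a 30 min room-temperature incubation with Amplite.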

[3] = qHTS assay for small molecule agonists of the p53 signaling pathway - cell viability (AID 651633; calls by dose curve;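 note: p53RE-bla HCT reporter cells with a stable beta-lactamase p53 reporter; nearly all actives have a fitted effect of over 30% in size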)
Outline: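 p53RE-bla cells, seeded at 4,000 per well and rested 5 h at 37 C/5% CO2, received compounds in DMSO for 16 h at 37 C. CellTiter-Glo was then added, and luminescence was read after 30 min at room temperature to gauge cytotoxicity.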

[4] = qHTS assay for small molecules that induce genotoxicity in human embryonic kidney cells expressing luciferase-tagged ATAD5 - cell viability (AID 651634; calls by dose curve; note: nearly all actives have a fitted effect of over 25% in size)
Outline: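 Cytotoxicity counter-readout: after 15.5 hr compound treatment at 37C, live-cell protease activity in ATAD5-luciferase HEK293T cells measured by CellTiter-Fluor fluorescence, 30 min development at 37C.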

[5] = qHTS assay for small molecule disruptors of the mitochondrial membrane potential - cell viability (AID 720634; calls by dose curve;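 note: human HepG2 liver cancer cells; nearly all actives have a fitted effect of over 20% in size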)
Outline: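 Cytotoxicity was quantified from ATP content by CellTiter-Glo luminescence in the same wells as the MMP dye read-out. HepG2 (2,000 cells/well) were plated overnight and exposed to compounds for 1 hr at 37 C.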

[6] = qHTS assay for small molecule disruptors of the mitochondrial membrane potential (AID 720635)
Outline: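 HepG2 cells (2,000/well) attached overnight at 37C, then took compound for 1 hr at 37C, 5% CO2. Mito-MPS dye was added for 30 min; fluorescence was read at 490/535 nm (monomers) and 540/590 nm (aggregates).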

[7] = qHTS assay to test for compound auto fluorescence at 590 nm (red) in HepG2 cells (AID 720674)
Outline: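 Intrinsic compound fluorescence in the red window (Ex/Em 540/590 nm) is measured in attached HepG2 cells exposed for 1 hr, DMSO vehicle as baseline, benchmarked to Rose Bengal sodium.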

[8] = qHTS assay to test for compound auto fluorescence at 535 nm (green) in HepG2 cells (AID 720675)
[9] = qHTS assay to test for compound auto fluorescence at 460 nm (blue) in HEK293 cells (AID 720678)
Outline: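 Cells were seeded and left to adhere for 4-5 hr at 37C. Compounds were then pin-transferred. After an overnight incubation at 37C under 5% CO2, intrinsic fluorescence at 405/460 nm was measured and referenced to triamterene.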

[10] = qHTS assay to test for compound auto fluorescence at 590 nm (red) in HEK293 cells (AID 720679)
Outline: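 Each well held 2,000 HEK293 cells in medium containing 10% dialyzed FBS. Following 4-5 hr attachment at 37C, 23 nL test compound or DMSO was added; plates sat overnight, and red fluorescence (540/590nm) was recorded.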

[11] = qHTS assay to test for compound auto fluorescence at 535 nm (green) in HEK293 cells (AID 720680)
[12] = qHTS assay to test for compound auto fluorescence at 535 nm (green) in HEK293 cell free culture (AID 720682)
Outline: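 Green-label autofluorescence (485 nm excitation, 535 nm emission) measured on compound added to cell-free culture medium (DMEM, 10% FBS). Output is expressed relative to fluorescein.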

[13] = qHTS assay to test for compound auto fluorescence at 590 nm (red) in HEK293 cell free culture (AID 720683)
Outline: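 Tox21 10K library compounds were pinned into cell-free DMEM with 10% FBS and fluorescence was read at excitation 540 nm. Activity is expressed as Rose Bengal sodium equivalency.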

[14] = qHTS assay to test for compound auto fluorescence at 590 nm (red) in HepG2 cell free culture (AID 720684)
Outline: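 Readout: intrinsic compound fluorescence at 590 nm emission after 540 nm excitation, scaled to Rose Bengal sodium. Matrix was cell-free MEM with 10% FBS; DMSO vehicle wells served as control.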

[15] = qHTS assay to test for compound auto fluorescence at 535 nm (green) in HepG2 cell free culture (AID 720686)
[16] = qHTS assay to test for compound auto fluorescence at 460 nm (blue) in HepG2 cells (AID 720687)
Outline: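 Cells (2,000/well in MEM with 10% FBS) attached overnight at 37 C, then were exposed to compound or DMSO for 1 hr at 37 C, 5% CO2. Fluorescence read at Ex/Em 405/460 nm, expressed as triamterene-equivalent signal.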

[17] = qHTS assay to test for compound auto fluorescence at 460 nm (blue) in HepG2 cell free culture (AID 720685)
Outline: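 Cell-free plates of MEM plus 10% FBS received 23 nL compound or DMSO vehicle; blue-channel (405/460 nm) intensity scored against triamterene as reference fluorophore.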

[18] = molecular target: Glucocorticoid receptor (Homo sapiens) (UniProt P04150); test: qHTS assay to identify small molecule agonists of the glucocorticoid receptor (GR) signaling pathway (AID 720691; active = well fitted activation curve with a large enough effect in the signal ratio in the repeat runs, not every such curve was filed as active; the % refers to the signal ratio); conditions: GR-bla HeLa, beta-lactamase reporter ratio, 18 h; activation: at 62.4 µM (top of the series)
Glucocorticoid receptor (Homo sapiens), sequence (P04150 whole entry, looked up): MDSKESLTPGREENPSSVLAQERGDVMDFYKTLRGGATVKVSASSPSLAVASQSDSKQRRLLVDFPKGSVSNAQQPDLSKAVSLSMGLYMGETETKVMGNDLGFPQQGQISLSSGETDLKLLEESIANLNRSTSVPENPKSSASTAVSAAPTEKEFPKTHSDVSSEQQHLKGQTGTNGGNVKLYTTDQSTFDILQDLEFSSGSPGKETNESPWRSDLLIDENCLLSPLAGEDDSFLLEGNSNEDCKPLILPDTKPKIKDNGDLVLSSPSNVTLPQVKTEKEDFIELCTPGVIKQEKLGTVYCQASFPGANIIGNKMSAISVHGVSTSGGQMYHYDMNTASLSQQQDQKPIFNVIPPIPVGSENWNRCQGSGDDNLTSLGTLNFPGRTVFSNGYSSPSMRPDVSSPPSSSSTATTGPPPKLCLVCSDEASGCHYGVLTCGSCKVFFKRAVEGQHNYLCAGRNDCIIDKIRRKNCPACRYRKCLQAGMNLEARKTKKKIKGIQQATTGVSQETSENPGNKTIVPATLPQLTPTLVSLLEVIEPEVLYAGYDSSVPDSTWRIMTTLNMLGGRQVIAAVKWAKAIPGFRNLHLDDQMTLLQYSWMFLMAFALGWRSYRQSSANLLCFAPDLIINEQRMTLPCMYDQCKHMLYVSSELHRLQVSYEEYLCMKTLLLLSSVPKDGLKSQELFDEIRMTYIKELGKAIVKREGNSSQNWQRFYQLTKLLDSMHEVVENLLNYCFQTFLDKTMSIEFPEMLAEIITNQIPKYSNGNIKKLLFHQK
Outline: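 Agonist-mode qHTS in HeLa cells stably expressing a glucocorticoid-response-element beta-lactamase reporter. Fluorescence intensity read with FRET substrate (2 h, room temperature) after 18 h compound treatment at 37 C.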

[19] = molecular target: Glucocorticoid receptor (Homo sapiens) (UniProt P04150); test: qHTS assay to identify small molecule antagonists of the glucocorticoid receptor (GR) signaling pathway (AID 720692; active = well fitted inhibition curve with a large enough effect in the signal ratio in the repeat runs, not every such curve was filed as active; the % refers to the signal ratio)
Outline: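 Inhibition of dexamethasone-driven (5 nM final) beta-lactamase expression was measured in GRE-reporter HeLa cells over 18 h at 37C. Fluorescence was read after 2 h with the B/G FRET substrate at room temperature.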

[20] = qHTS assay to test for compound auto fluorescence at 460 nm (blue) in HEK293 cell free culture (AID 720681)
Outline: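 Test compounds were pinned into cell-free culture medium (DMEM with 10% FBS) and fluorescence was read directly at Ex/Em 405/460 nm. Signals were expressed as fluorescence equivalents of triamterene, with DMSO vehicle as control.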

Measured: Potency

CC(C)CC(=O)CC(C)C
inactive: [1] | [2] | [3] | [4] | [5] | [6] | [7] | [8] | [9] | [10] | [11] | [12] | [13] | [14] | [15] | [16]

C[Si](O[Si](C)(C)C)O[Si](C)(C)C
inactive: [1] | [2] | [3] | [5] | [6] | [7] | [8] | [9] | [10] | [11] | [12] | [14] | [17] | [15] | [16] | [18] | [19]

CCCCCCOCCO
inactive: [1] | [2] | [3] | [4] | [5] | [6] | [7] | [8] | [9] | [10] | [20] | [12] | [13] | [14] | [15] | [16] | [18] | [19]

Fc1ccc(Br)cc1
inactive: [1] | [2] | [3] | [4] | [5] | [6] | [7] | [8] | [9] | [10] | [11] | [12] | [14] | [15] | [16] | [18] | [19]

CCC(O)OC(O)CC (centres undefined)
inactive: [1] | [2] | [3] | [4] | [5] | [6] | [7] | [8] | [9] | [10] | [11] | [20] | [12] | [14] | [15] | [16] | [18] | [19]

O=C(O)c1cc(O)c(O)c(O)c1
inactive: [1] | [2] | [3] | [5] | [6] | [7] | [8] | [9] | [10] | [11] | [20] | [12] | [13] | [14] | [17] | [15] | [16] | [18]

ON=C1CCCCC1
inactive: [1] | [2] | [3] | [4] | [5] | [6] | [8] | [9] | [10] | [12] | [13] | [14] | [15] | [16] | [18] | [19]

c1ccc2scnc2c1
inactive: [1] | [2] | [3] | [4] | [5] | [6] | [7] | [8] | [9] | [10] | [11] | [12] | [13] | [14] | [17] | [15] | [16] | [18] | [19]
